High-throughput results as filed in PubChem BioAssay.
NPC1 prom act: activators of NPC1 promoter; hit rate 2.4% among 320,000; Huh7 NPC1 promoter luciferase reporter, 24 h; AID 485313; Potency, µM (top dose mostly 9.22 µM), without a hit: at the highest dose activation, most hits filed as activators; further: % of control where 0% means no effect; nearly all actives have a fitted effect of over 60% in size
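Luciferase expression driven by the NPC1 promoter was measured in stably transfected Huh7 cells after a 24 h compound incubation, using a luciferase reagent and a luminescence read.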
ELG1 repair inh: ELG1-dependent DNA repair inhibition | HEK293T ELG1-luciferase reporter, luminescence, 16 h; DNA damage induced by 5-fluorouridine | Potency, µM (series often up to 46.1 µM), without a hit: at the top dose activity change, negative = inhibition, usual class: inhibitors | hit rate 2.3% among 330,000; further: on the % scale 0 is the no-effect control and ±100 the full control effect; nearly all actives have a fitted effect of over 55% in size
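HEK293T cells expressing luciferase-tagged ELG1 (2,000/well) received 5-Fluorouridine plus compound or DMSO for 16 hr at 37 °C. Luciferase was read by ONE-Glo luminescence after 30 min at room temperature.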
ELG1 genotoxic: induces genotoxicity in HEK293T cells with luciferase-tagged ELG1. Potency, µM (doses to about 46 µM), for inactives: top-dose activity change, positive = activation, usual class: activators. AID 504466. HEK293T ELG1-luciferase reporter, luminescence, 16 h. hit rate 1.3% among 330,000; further: % of control where 0% means no effect; nearly all actives have a fitted effect of over 60% in size
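ELG1-luciferase HEK293T cells, 2,000/well; compound pinned in; 16 hr, 37 °C, 5% CO2; ONE-Glo, 30 min RT; luminescence on CCD imager.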
SMN2 splice up: SMN2 splice variant enhancement. HEK293 SMN2-luciferase splicing reporter, luminescence, 30-36 h. Potency, µM (doses to about 46.1 µM), inactives show top-dose activity change, positive = activation, actives largely listed as activators. hit rate 2.8% among 210,000. AID 1458; further: % of control where 0% means no effect; nearly all actives have a fitted effect of over 55% in size
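HEK293 cells carry an SMN2 minigene-luciferase reporter in which exon 7 inclusion puts luciferase in frame. Cells were seeded at 2000 cells/well, attached for 10-12 hours, then exposed to compounds for 30-36 hours at 37C before ONE-Glo luminescence.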
Rab9 promoter act: Rab9 promoter activation | Huh7 Rab9 promoter-luciferase reporter, luminescence, 24 h | Potency, µM (titrated, usually from 9.22 µM), for the others: at the highest dose activation, negative = inhibition, actives largely listed as activators | hit rate 2.8% among 320,000; further: % of control where 0% means no effect; nearly all actives have a fitted effect of over 60% in size
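Luciferase signal after 10 min detection reagent at ambient indicates Rab9 promoter upregulation; stably transfected Huh7 cells were treated 24 h with compound in DMSO at 37 °C, 5% CO2.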
FLuc counter: inhibits or activates purified firefly luciferase, miR-21 counter-screen | P08659 | purified FLuc, Km substrates, luminescence inhibition | Potency, µM (top dose mostly 57.5 µM), inactives show at the top dose activity change, negative = inhibition, usual class: inhibitors | hit rate 6.9% among 360,000;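 further: plate controls were vehicle for no effect and reference inhibitor for full effect; nearly all actives have a fitted effect of over 55% in size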
Target sequence (P08659 whole entry, looked up): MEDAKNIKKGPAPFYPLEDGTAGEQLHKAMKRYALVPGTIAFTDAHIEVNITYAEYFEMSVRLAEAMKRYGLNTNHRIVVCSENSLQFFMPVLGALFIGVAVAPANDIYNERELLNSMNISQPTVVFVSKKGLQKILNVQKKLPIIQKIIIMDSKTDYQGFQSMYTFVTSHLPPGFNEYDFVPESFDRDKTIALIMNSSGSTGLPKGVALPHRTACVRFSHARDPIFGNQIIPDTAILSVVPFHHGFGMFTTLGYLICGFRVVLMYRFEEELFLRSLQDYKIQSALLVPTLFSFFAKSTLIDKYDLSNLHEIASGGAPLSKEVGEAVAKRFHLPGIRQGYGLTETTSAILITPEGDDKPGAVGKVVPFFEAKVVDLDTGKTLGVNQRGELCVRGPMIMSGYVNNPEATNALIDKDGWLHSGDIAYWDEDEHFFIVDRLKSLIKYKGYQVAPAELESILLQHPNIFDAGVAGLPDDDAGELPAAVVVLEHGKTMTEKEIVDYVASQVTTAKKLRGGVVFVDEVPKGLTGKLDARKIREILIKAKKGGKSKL
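Biochemical qHTS of compounds, final roughly 60 µM downward over six points, against 10 nM purified firefly luciferase using Km concentrations of substrates (10 uM D-luciferin, 10 uM ATP) in Tris acetate pH 7.5 buffer; luminescence output.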
Starred values were filed as active, the others as inactive; [ ] = remark or other dose. A selection: hits, their analogues and other compounds. The true share with any hit is near 9.2%. The call rests on the fitted dose curve; in most records, active means well fitted curve in the direction sought with a large enough effect; inconclusive means small, poorly fitted or top-dose-only effect, or another doubt; inactive means no such curve, though single readings can be large; an effect the other way counts as inactive or inconclusive. Potency means the concentration at half of the fitted maximal effect.

For CCc1cc(C(=O)O)c(NC(=O)c2cc(OC)c(OC)c(OC)c2)s1 the results were NPC1 prom act -1%, ELG1 repair inh inconclusive, ELG1 genotoxic inconclusive, SMN2 splice up -33%, Rab9 promoter act -1% and FLuc counter 8.5µM*.
CCOc1ccc(-c2csc(NC(=O)c3ccco3)n2)cc1 was read as NPC1 prom act 24%, ELG1 repair inh inconclusive, ELG1 genotoxic inconclusive, Rab9 promoter act inconclusive and FLuc counter 12µM*.
For COc1ccc(OC)c(C2=CC(=O)C[C@H](c3ccc4c(c3)OCO4)C2)c1 the results were NPC1 prom act -17%, ELG1 repair inh inconclusive, ELG1 genotoxic -1%, Rab9 promoter act -2% and FLuc counter -1%.
Screening Cc1cccc(OCC(=O)N/N=C/c2cccn2C)c1 returned NPC1 prom act -4%, ELG1 repair inh 2%, ELG1 genotoxic 3%, Rab9 promoter act -6% and FLuc counter -16%.
CCOCCOC(=O)Cn1cnc2scc(-c3ccc(C)cc3)c2c1=O was read as NPC1 prom act -3%, ELG1 repair inh -14%, ELG1 genotoxic -10%, Rab9 promoter act -5% and FLuc counter -1%.
Screening COc1ccc(C(=O)/C=C/c2ccc(OC)c(O)c2)c(F)c1 returned NPC1 prom act 5%, ELG1 repair inh inconclusive, ELG1 genotoxic 16%, SMN2 splice up -16%, Rab9 promoter act -8% and FLuc counter 11µM*.
Screening Oc1ccccc1/C=N/NC(=S)NC1CC2CC1C1C=CCC21 (stereo not given) returned NPC1 prom act 17%, ELG1 repair inh inconclusive, ELG1 genotoxic inconclusive, Rab9 promoter act inconclusive and FLuc counter 5.4µM*.
For COc1ccc(C2CC(c3ccccc3)=NN2C(=O)COC(=O)c2cccc(O)c2)cc1 (stereo not given) the results were ELG1 repair inh 16µM* and ELG1 genotoxic -7%.
For CC(NC(=O)c1c2c(nc3ccccc13)C(=O)N(C1CCCCC1)C2)c1ccccc1 (stereo not given) the results were FLuc counter -1%.
`C/C(=N/NC(=O)C(O)(c1ccccc1)c1ccccc1)c1ccc([N+](=O)[O-])o1` gave NPC1 prom act -1%, ELG1 repair inh inconclusive, ELG1 genotoxic -6%, SMN2 splice up -11%, Rab9 promoter act -2% and FLuc counter -7%.
Screening CCOc1ccc(C(=O)NCC(=O)OCC(=O)Nc2cccc(S(=O)(=O)N3CCCC3)c2)cc1 returned NPC1 prom act 0%, ELG1 repair inh 20%, ELG1 genotoxic 5%, Rab9 promoter act -2% and FLuc counter 4.3µM*.
For O=C(Nc1nnc(SCC(=O)N2CCCCC2)s1)c1ccc(F)cc1F the results were NPC1 prom act 15%, ELG1 repair inh inconclusive, ELG1 genotoxic 12%, Rab9 promoter act 18% and FLuc counter 8.5µM*.
Screening COc1ccccc1NC(=O)C(=O)N(c1cccnc1)C(C(=O)NC(C)(C)C)c1ccccc1F (stereo not given) returned NPC1 prom act 0%, ELG1 repair inh 2%, ELG1 genotoxic -4%, Rab9 promoter act -2% and FLuc counter -3%.
Screening Nc1nc2ccc(C(=O)Nc3ccc(N4CCOCC4)cc3)cc2s1 returned ELG1 repair inh 9% and ELG1 genotoxic 8%.
`Cc1cccc(N=N/C(=C\O)C(=O)c2cccs2)c1` gave NPC1 prom act 11%, ELG1 repair inh 21µM*, ELG1 genotoxic -3%, SMN2 splice up -43%, Rab9 promoter act 15% and FLuc counter inconclusive.
S=C1NC=NC2N=CNC12 (stereo not given) was read as SMN2 splice up -38%.
Screening Cc1c(C(=O)Nc2cccc(Cl)c2)oc2ccc(S(=O)(=O)N3CCC4(CC3)OCCO4)cc12 returned NPC1 prom act -27%, ELG1 repair inh 9.2µM*, ELG1 genotoxic 1%, SMN2 splice up -12%, Rab9 promoter act -6% and FLuc counter -4%.
COC(=O)c1c(C)oc2c1cc(NS(=O)(=O)c1c(C)cc(C)cc1C)c1ccccc12 was read as SMN2 splice up -4% and FLuc counter inconclusive.
For O=C(NC(=S)NC(c1ccccc1)c1ccncc1)c1ccccc1 (stereo not given) the results were NPC1 prom act -3%, ELG1 repair inh 18µM*, ELG1 genotoxic -11%, SMN2 splice up 1%, Rab9 promoter act -3% and FLuc counter -1%.
For COc1cccc(/C=N/N2CCOCC2)c1O the results were NPC1 prom act 30%, ELG1 repair inh inconclusive, ELG1 genotoxic inconclusive, Rab9 promoter act inconclusive and FLuc counter 6.7µM*.
For COc1ccc(-c2cc(C(=O)OCC(=O)Nc3ccc4c(c3)OCO4)c3ccccc3n2)cc1 the results were NPC1 prom act 22%, ELG1 repair inh inconclusive, ELG1 genotoxic 0%, SMN2 splice up 13µM*, Rab9 promoter act 21% and FLuc counter inconclusive.
CC(C=O)Cc1ccc(C(C)(C)C)cc1 (stereo not given) was read as SMN2 splice up 13%.
O=C(Nc1ccc2nc(SCC(=O)N3CCCC3)sc2c1)c1ccccc1F was read as FLuc counter 24µM*.
Cc1ccc(NC(=O)C(=O)c2c[nH]c3ccccc23)cc1 was read as NPC1 prom act 0.63µM*, ELG1 repair inh inconclusive, ELG1 genotoxic inconclusive, Rab9 promoter act 0.79µM* and FLuc counter 1.5µM*.
`CCCn1c(-c2ccc[nH]c2=O)nc2ccccc21` gave NPC1 prom act 1%, ELG1 repair inh 1%, ELG1 genotoxic 0%, Rab9 promoter act -20% and FLuc counter -2%.
`COc1ccc(NC(=S)N2CCN(S(=O)(=O)c3ccccc3)CC2)cc1OC` gave NPC1 prom act 1%, ELG1 repair inh -13%, ELG1 genotoxic -1%, Rab9 promoter act -2% and FLuc counter 0%.
Screening COc1cccc(CN2c3ccc(Br)cc3C(=O)CS2(=O)=O)c1 returned NPC1 prom act -4%, ELG1 repair inh inconclusive, ELG1 genotoxic -2%, Rab9 promoter act 1% and FLuc counter -3%.
